From PubChem BioAssay AID1259421 (Broad Institute, 2018) come the findings set out here.

Several values for one entry are separate records, joined by “and”; a condition that tells them apart may be missing. Equal values may be shown once. Out of some 6,400 compounds screened, about 610 (9.5%) were called active. No stated cut-off is given here; in the data, active means activity change below about -70%; inconclusive means no clear call, values can overlap the other calls; inactive means above that. The full list was thinned out, with actives kept by preference. Some structures have more than one record in an assay (separate samples or runs), and their calls can disagree.

This test in a line: Toxoplasma gondii ME49Luc growth in HeLa cells, luciferase, no IFN-y, primary screen (AID 1259421). Particulars: T. gondii ME49Luc in HeLa, 72 h, stronger effect = lower value, concentration not given here.
In the case of `O=C(O)c1cc2occc2[nH]1`, the activity change, negative = inhibition is 12% (inactive). On to `O=c1cc(N2CCOCC2)nc2c3ccccc3ccn12`, for which the activity change, negative = inhibition was 7.41% (inactive). With `CCNC(=O)[C@H]1O[C@@H](n2cnc3c(N)nc(NCCc4ccc(CCC(=O)O)cc4)nc32)[C@@H](O)[C@@H]1O`, the activity change, negative = inhibition was 9.76% (inactive). In the case of `CN(C)CCCO[C@H]1[C@@H](C(O)CO)OC2OC(C)(C)O[C@@H]21` (some centres undefined), the activity change, negative = inhibition is 4.68% (inactive). For `CN(C)CC[C@H](CSc1ccccc1)Nc1ccc(S(=O)(=O)NC(=O)c2ccc(N3CCN(Cc4ccccc4-c4ccc(Cl)cc4)CC3)cc2)cc1[N+](=O)[O-]`, the activity change, negative = inhibition is -28.3% (inactive). To `Cc1ccc(C(=O)Nc2ccc(Oc3cc4cnn(C)c4cc3-c3cn[nH]c3)c(F)c2)c(=O)n1-c1ccc(F)cc1` belongs -82.1% (active); to `CCc1cc(Cl)c(OC)c(C(=O)NCC2CCCN2CC)c1O` (centres undefined), 0.175% (inactive); to `N#CC(c1ccnc(OCc2ccc(CN3CCOCC3)cc2)n1)c1nc2ccccc2s1` (centres undefined), -29.2% (inactive). To `CC(C)CCN1c2nc(Nc3cc(F)c(O)c(F)c3)ncc2N(C)C(=O)C1C` (centres undefined) belongs -84.4% (active); to `NC1[C@H]2CN(c3nc4c(cc3F)c(=O)c(C(=O)O)cn4-c3ccc(F)cc3F)C[C@@H]12` (some centres undefined), -37.5% (inactive). For the molecule `Nc1nnc(Sc2ncc([N+](=O)[O-])s2)s1`, the activity change, negative = inhibition was 9.53% (inactive). On to `Cc1ccc(NC(=O)C(C)C)cc1C1CCN(Cc2ccc(Oc3ccc(F)c(F)c3)cc2)CC1`, for which the activity change, negative = inhibition is -59.6% (inactive).

`COC1C(O)C(CO)OC1n1cnc2c(NC3CCCCC3)ncnc21` (centres undefined): the activity change, negative = inhibition is 10.5% (inactive).

With `c1ccc(CN2CCC3(CCc4ccccc43)CC2)cc1`, the activity change, negative = inhibition is 16.7% (inactive) and 4.6% (inactive). In the case of `CN1CCc2cc3c(cc2C(=O)Cc2ccc4c(c2C1)OCO4)OCO3` it was 7.67% (inactive); in that of `COc1ccc(CCCOC(Cn2ccnc2)c2ccc(OC)cc2)cc1` (centres undefined), -72.3% (active); in that of `O=C1CSC(=O)N1`, 20.7% (inactive). As to `O=C(Nc1ccccc1)NC1CC(C(=O)O)Nc2cc(Cl)cc(Cl)c21` (centres undefined), the activity change, negative = inhibition was 13% (inactive). As for `CC[C@]12CCCN3CCc4c(n(c5ccccc45)[C@](O)(C(=O)OC)C1)[C@@H]32`, the activity change, negative = inhibition was 8.44% (inactive) and 5.97% (inactive).

For the molecule `C=CCc1cccc(/C=N/NC(=O)CN2CCN(Cc3ccccc3)CC2)c1O`, the activity change, negative = inhibition was -76.9% (active) and 6.28% (inactive). With `FC(F)(F)C(F)(F)C(F)(F)C(F)(F)C(F)(F)C(F)(F)C(F)(F)C(F)(F)Br`, the activity change, negative = inhibition is 2.95% (inactive). For the molecule `Cc1c(N)cccc1Cn1ccc(OCCc2cccs2)cc1=O`, the activity change, negative = inhibition is 1.77% (inactive). As to `N#C/C(=C/c1ccc(O)c(O)c1)C(N)=O`, the activity change, negative = inhibition is 7.91% (inactive). Regarding `NC1(C(=O)N[C@@H](CCO)c2ccc(Cl)cc2)CCN(c2ncnc3[nH]ccc23)CC1`, the activity change, negative = inhibition is 9.43% (inactive). In the case of `CNC(=O)C1OC(n2cnc3c(NCc4cccc(I)c4)ncnc32)C(O)C1O` (centres undefined), the activity change, negative = inhibition is 5.36% (inactive). As for `CC(=O)N1CCN(C)CC1`, the activity change, negative = inhibition is 1.18% (inactive) and 9.84% (inactive). To `CC1(C)O[C@H]2CC(=O)OC[C@]23[C@H]2CC[C@@]4(C)[C@H](c5ccoc5)OC(=O)[C@H]5O[C@]54[C@]2(C)C(=O)C[C@@H]13` belongs 7.46% (inactive); to `CCCCCCCCCCCCCCCCn1cc[n+](Cc2ccccc2)c1C`, -85.6% (active); to `Cc1[nH]c(=O)c(C#N)cc1-c1ccc2nccn2c1`, 24.3% (inactive) and 0.856% (inactive).

Regarding `CCC[C@@H]1C[C@@H](C(=O)N[C@H]([C@H]2O[C@H](SC)[C@H](O)[C@@H](O)[C@H]2O)[C@H](C)O)N(C)C1`, the activity change, negative = inhibition was -17.1% (inactive). For `CN1CCN(c2ccc3nc(-c4ccc5nc(-c6ccc(O)cc6)[nH]c5c4)[nH]c3c2)CC1`, the activity change, negative = inhibition was -23.1% (inactive). Consider `CC1=NN(c2ccc(C(=O)O)cc2)C(=O)/C1=C\c1ccc(-c2cc(C)c(C)cc2[N+](=O)[O-])o1`, for which the activity change, negative = inhibition is 27.1% (inactive). Take `C[C@@H]([C@@H](O)c1ccc(O)cc1)N1CCC(O)(c2ccccc2)CC1`: the activity change, negative = inhibition is 0.328% (inactive) and 9.44% (inactive). `c1ccc(C(NCc2cccnc2)(c2ccccc2)c2ccccc2)cc1`: the activity change, negative = inhibition was 3.97% (inactive) and 35.4% (inactive). As for `COc1ccc2c(O[C@H]3CC4C(=O)N(C)CCCC/C=C\[C@@H]5C[C@@]5(C(=O)NS(=O)(=O)C5CC5)NC(=O)[C@@H]4C3)cc(-c3nc(C(C)C)cs3)nc2c1C` (some centres undefined), the activity change, negative = inhibition was -71.4% (active). Regarding `O=C1NC(=O)C2(CCOc3ccc(F)cc32)N1` (centres undefined), the activity change, negative = inhibition is 17.5% (inactive). To `OCC1OC(n2cnc3c(NC4CCCC4)ncnc32)C(O)C1O` (centres undefined) belongs 1.64% (inactive). `CC(=O)Oc1cc2c(c(C)c1OC(C)=O)CC=C1[C@@]2(C)CC[C@@]2(C)C3C[C@](C)(C(=O)O)CC[C@]3(C)CC[C@]12C` (some centres undefined): the activity change, negative = inhibition is -93.4% (active).

Turning to `CC(C)=CCOc1cc2oc(=O)ccc2cc1O`, the activity change, negative = inhibition is -2.69% (inactive). Consider `COc1cc(Nc2ncc(F)c(Nc3ccc4c(n3)NC(=O)C(C)(C)O4)n2)cc(OC)c1OC`, for which the activity change, negative = inhibition was -51.7% (inactive) and -21% (inactive). `Cc1nc2ccc(CN(C)c3ccc(C(=O)N[C@@H](CCC(=O)O)C(=O)O)s3)cc2c(=O)[nH]1`: the activity change, negative = inhibition is -4.51% (inactive).

For the molecule `CCOC(CN1CCN(CC(C)C(=O)c2ccccc2)CC1)c1ccccc1` (centres undefined), the activity change, negative = inhibition is 31.9% (inactive). With `CC(Cc1ccccc1)(NC(=O)CN)c1ccccc1` (centres undefined), the activity change, negative = inhibition is -47.2% (inactive) and 8.98% (inactive). For `CN(C)CCOc1ccc(-c2nc(-c3ccc4c(c3)CC/C4=N\O)c(-c3ccncc3)[nH]2)cc1`, the activity change, negative = inhibition is -76.7% (active).

For `CC(C)c1cc(-c2n[nH]c(=O)n2-c2ccc3c(ccn3C)c2)c(O)cc1O`, the activity change, negative = inhibition is -82.8% (active). As for `O=C(NCC(=O)N1CC[C@H](NC2CCC(O)(c3ccc(-c4ncccn4)cn3)CC2)C1)c1cccc(C(F)(F)F)c1` (some centres undefined), the activity change, negative = inhibition is 13.2% (inactive). For the molecule `Cc1cc(OCc2nnc(SC3CCCC3)n2-c2cccnc2)ccc1-c1ccc(S(C)(=O)=O)cc1`, the activity change, negative = inhibition is -79.2% (active). Take `O=C(O)C[C@H](O)C[C@H](O)/C=C/c1c(C2CC2)nc2ccccc2c1-c1ccc(F)cc1`: the activity change, negative = inhibition is -31.6% (inactive) and 2.61% (inactive). To `CC(C)N(C[C@H]1O[C@@H](n2cnc3c(N)ncnc32)[C@H](O)[C@@H]1O)C1CC(CCc2nc3ccc(C(C)(C)C)cc3[nH]2)C1` (some centres undefined) belongs 8.46% (inactive) and -64.1% (inactive).
